Values without a mark were called inactive.

For the assay, the system named is Aedes aegypti larvae. The experiment in a line: larval motility relative to same well at 0 h (fraction); higher = more motile (less active compound), active = 0.4 or less. The settings on record: 10 µM. An outline of the steps: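 Relative motility is the score of a well divided by its own score at the first recording. Movies were made with INVAPP at 0, 2 and 24 h, each having 200 frames at 100 ms intervals. Larvae of Aedes aegypti, from 18–24 h hatches in pond salt solution with yeast at 25 °C, sat at about 10 per well (100 µL) in 96-well plates with compounds at 10 µM and 1% v/v DMSO. Solvent and larvicide control wells were included on every plate, and values are medians of three independent larval batches.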

Turning to `O=C(Nc1ncc(Cc2cccc3ccccc23)s1)C1CCCCC1`, the larval motility by setting is: (2 h) 1.07; (24 h) 1.56.

With `C[C@@H](c1nc(-c2ccc(C#N)cc2)cs1)[C@](O)(Cn1cncn1)c1ccc(F)cc1F`, the larval motility (2 h) was 0.723 and the larval motility (24 h) was 0.498.

With `Cc1c(CN(C)C(=O)/C=C/c2cnc3c(c2)C(C)(C)C(=O)N3)oc2ccccc12`, the larval motility by setting is: (2 h) 1.24; (24 h) 1.15.

Consider `CCOc1noc2cc(OCCC3CCN(c4ccc(C)nn4)CC3)ccc12`, for which the larval motility by setting is: (2 h) 0.793; (24 h) 1.06.

As for `c1ccc(Cn2c(-c3ccccn3)nc3ccccc32)cc1`, the larval motility is 1.19 (2 h) and 1.02 (24 h).

With `COc1ccc(SCC(=O)N2c3ccccc3Sc3ccccc32)cc1`, the larval motility is 0.631 (2 h) and 1.01 (24 h).

For the compound `c1cnc(NCc2ccc(CNc3ncccn3)cc2)nc1`, the larval motility (2 h) was 1.23 and the larval motility (24 h) was 0.598.

In the case of `CC(C)Nc1ncnc2c1cnn2-c1ccc(Cl)cc1`, the larval motility was 0.689 (2 h) and 0.773 (24 h).

`CCc1nc2ccc(Cl)cn2c1C(=O)NCc1ccc(N2CCC(c3ccc(OC(F)(F)F)cc3)CC2)cc1`: the larval motility is, setting by setting: (2 h) 0.959; (24 h) 0.891.

In the case of `N#CCN1C(=O)COc2cc(F)c(N3C(=O)c4ccccc4C3=O)cc21`, the larval motility is 0.915 (2 h) and 1.91 (24 h).

`Nc1nc(O)c2ncn(COC(CO)CO)c2n1`: the larval motility was 1.05 (2 h) and 0.821 (24 h).

For `CC(C)n1cnc2c(NCc3ccccc3)nc(NCc3ccccc3)nc21`, the larval motility by setting is: (2 h) 1.3; (24 h) 1.42.

With `CC1=C(/C=C/C(C)=C/C=C/C(C)=C/C(=O)Nc2ccc(O)cc2)C(C)(C)CCC1`, the larval motility reads like this: (2 h) 0.95; (24 h) 0.595.

Turning to `Cn1c2ccccc2c(=O)c2c(O)cccc21`, the larval motility (2 h) was 1.15 and the larval motility (24 h) is 1.13.

Consider `CN(O)C(=O)c1cc2c(CN3CCC[C@H]3C(N)=O)cn(Cc3ccc(F)cc3)c2cn1`, for which the larval motility was 0.668 (2 h) and 1.08 (24 h).

Consider `Cc1cc(C)n(O)c(=O)c1`, for which the larval motility was 0.846 (2 h) and 0.863 (24 h).

For the compound `O=c1cc(NCCCN[C@@H]2CCOc3c(Br)cc(Br)cc32)[nH]c2ccsc12`, the larval motility is, setting by setting: (2 h) 0.659; (24 h) 1.28.

Take `NNC(=O)c1ccncc1`: the larval motility was 0.924 (2 h) and 0.744 (24 h).

In the case of `CCCC1(C2CC2)c2cc(Cl)ccc2NC(=O)N1C` (stereo unspecified), the larval motility (2 h) was 0.846 and the larval motility (24 h) was 0.863.

In the case of `CC(=O)Oc1ccccc1C(=O)Nc1ncc([N+](=O)[O-])s1`, the larval motility reads like this: (2 h) 1.58; (24 h) 0.824.

Turning to `Cc1cc(Nc2ccc(F)cc2)nc(SCc2nc3ccccc3[nH]2)n1`, the larval motility was 0.661 (2 h) and 0.622 (24 h).

Take `COc1c(NC(=O)[C@H]2CC[C@@H](COc3ccc([N+](=O)[O-])cc3)CC2)c(F)cc2c(=O)c(C(=O)O)cn(C3CC3)c12`: the larval motility is 1.02 (2 h) and 0.873 (24 h).

For the compound `CCN(CC)S(=O)(=O)c1ccc(Cl)c(C(=O)Nc2sc3c(c2C#N)CCCC3)c1`, the larval motility reads like this: (2 h) 1.52; (24 h) 2.15.

Consider `CC(C)(C)OC(=O)NCc1ccc(C(=O)N[C@H]2CCOC2=O)cc1`, for which the larval motility is, setting by setting: (2 h) 0.701; (24 h) 0.769.

For the compound `NC[C@H]1OB(O)c2c(OCCCO)cccc21`, the larval motility reads like this: (2 h) 1.28; (24 h) 1.61.

For the compound `Cc1ccc(S(=O)(=O)Nc2cccc3cccnc23)cc1`, the larval motility is 1.02 (2 h) and 0.566 (24 h).

As for `COc1cc(Cc2cnc(N)nc2N)cc(OC)c1OC`, the larval motility is, setting by setting: (2 h) 0.864; (24 h) 0.829.

Regarding `Fc1cccc(Cl)c1C1CC(c2ccc(Cl)cc2)Nc2nnnn21` (stereo unspecified), the larval motility was 1.01 (2 h) and 1.08 (24 h).

`CCOCc1nc2c(N)nc3ccccc3c2n1CC(C)(C)O`: the larval motility is 1.09 (2 h) and 0.906 (24 h).

For `CC[C@H](CO)Nc1nc(NCc2ccccc2)c2ncn(C(C)C)c2n1`, the larval motility runs as follows: (2 h) 0.799; (24 h) 0.755.

Take `O=C(c1ccccc1)N1CCN(c2ccccc2NC(=O)C(Cl)(Cl)Cl)CC1`: the larval motility is, setting by setting: (2 h) 1.33; (24 h) 0.669.

Consider `CC(=O)N[C@H](C)C(=O)N[C@H](Cc1ccccc1)C(=O)O`, for which the larval motility by setting is: (2 h) 0.496; (24 h) 0.597.

Consider `O=C1C=C(c2ccccc2)S(=O)(=O)c2ccccc21`, for which the larval motility (2 h) was 0.748 and the larval motility (24 h) is 1.01.

Source of the values: the supplement of paper PMC8540655.
